The source of these data is the supplement of paper PMC3545927.

The experiment addresses furin, P09958. The experiment can be described thus: furin cleavage Z-score vs untreated control; higher = more cleavage, active = 3.5 or more, inactive = 1 or less, 8 variable residues between constant flanks. The method in brief:
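Reactions of 0.01 ml ran for 7.5, 15 or 30 min in 50 mM HEPES pH 7.5 with CaCl2 and NaCl, at 1:10 enzyme:substrate. In them, purified furin acted on bead-held 8-mer peptides fused to a cDNA oligonucleotide. The cleavage Z-score was obtained by lowess-adjusting log sequencing counts of released DNA against furin-free reactions and scaling by median absolute deviation.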

The other results are listed elsewhere or left out. How many sequences the whole screen found active is unknown.

Chain of furin, P09958 (P09958 whole entry, the tested form may be a part): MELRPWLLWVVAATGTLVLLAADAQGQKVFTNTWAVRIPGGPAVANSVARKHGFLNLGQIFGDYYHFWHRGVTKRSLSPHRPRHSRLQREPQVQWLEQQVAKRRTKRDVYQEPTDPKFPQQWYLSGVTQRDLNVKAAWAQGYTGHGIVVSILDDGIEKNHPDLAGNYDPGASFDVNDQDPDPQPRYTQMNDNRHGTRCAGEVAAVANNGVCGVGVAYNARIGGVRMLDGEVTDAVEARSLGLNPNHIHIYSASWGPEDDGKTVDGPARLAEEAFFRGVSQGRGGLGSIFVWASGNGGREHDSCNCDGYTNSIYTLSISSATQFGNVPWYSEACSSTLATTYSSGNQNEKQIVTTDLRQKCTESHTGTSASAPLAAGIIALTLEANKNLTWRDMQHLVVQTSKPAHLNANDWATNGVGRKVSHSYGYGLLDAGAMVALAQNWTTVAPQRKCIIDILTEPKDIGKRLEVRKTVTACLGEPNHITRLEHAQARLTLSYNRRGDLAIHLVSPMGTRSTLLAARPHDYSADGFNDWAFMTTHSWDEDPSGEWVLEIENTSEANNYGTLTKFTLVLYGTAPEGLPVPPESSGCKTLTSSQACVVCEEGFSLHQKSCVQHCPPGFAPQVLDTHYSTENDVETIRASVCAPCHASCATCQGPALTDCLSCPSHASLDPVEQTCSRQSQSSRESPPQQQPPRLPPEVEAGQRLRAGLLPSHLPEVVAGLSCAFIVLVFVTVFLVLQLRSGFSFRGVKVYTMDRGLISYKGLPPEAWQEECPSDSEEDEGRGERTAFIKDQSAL

With CAMEEFSQHLAGNASASA [HC6], the “furin cleavage Z-score” value was -0.132 (inactive) (7.5 min), -1.04 (inactive) (15 min) and -0.188 (inactive) (30 min).

Turning to CAADTVDGAGAGNASASA [CS9], the “furin cleavage Z-score” value is, setting by setting: (7.5 min) 0.142 (inactive); (15 min) -1.09 (inactive); (30 min) -0.572 (inactive).

Consider CADEECSQHLAGNASASA [HC1671], for which the “furin cleavage Z-score” value is, setting by setting: (7.5 min) 0.117 (inactive); (15 min) 0.56 (inactive); (30 min) -0.0902 (inactive).

Regarding CAEAVTSTWVAGNASASA [HC2163], the “furin cleavage Z-score” value (7.5 min) stood at 1.01, the “furin cleavage Z-score” value (15 min) was -0.993 (inactive) and the “furin cleavage Z-score” value (30 min) is -0.235 (inactive).

Regarding CAYTPCSGSWAGNASASA [HC1829], the “furin cleavage Z-score” value (7.5 min) was -0.863 (inactive), the “furin cleavage Z-score” value (15 min) was -0.615 (inactive) and the “furin cleavage Z-score” value (30 min) is -0.179 (inactive).

As for CAEVHTSTWVAGNASASA [HC2195], the “furin cleavage Z-score” value by setting is: (7.5 min) 0.614 (inactive); (15 min) -0.225 (inactive); (30 min) 1.53.

As for CAAFKIMSGEAGNASASA [HC1093], the “furin cleavage Z-score” value runs as follows: (7.5 min) -0.371 (inactive); (15 min) -0.656 (inactive); (30 min) -1.3 (inactive).

For CARFKRWKAEAGNASASA [FS-1853], the “furin cleavage Z-score” value by setting is: (7.5 min) 3.27; (15 min) 4.72 (active); (30 min) 6.24 (active).

For the sequence CARWGRSAQGAGNASASA [FS-3130], the “furin cleavage Z-score” value runs as follows: (7.5 min) 4.05 (active); (15 min) 4 (active); (30 min) 4.18 (active).

As for CARVRREDTPAGNASASA [FS-3125], the “furin cleavage Z-score” value (7.5 min) was 7.61 (active), the “furin cleavage Z-score” value (15 min) was 7.5 (active) and the “furin cleavage Z-score” value (30 min) is 6.22 (active).

Regarding CADPSHITAEAGNASASA [HC1249], the “furin cleavage Z-score” value is, setting by setting: (7.5 min) -0.448 (inactive); (15 min) -0.687 (inactive); (30 min) -1.36 (inactive).

Consider CARVRRSTAEAGNASASA [FS-2388], for which the “furin cleavage Z-score” value runs as follows: (7.5 min) 12.5 (active); (15 min) 12.2 (active); (30 min) 8.54 (active).

Consider CARPPRPAQGAGNASASA [FS-2057], for which the “furin cleavage Z-score” value was -0.496 (inactive) (7.5 min), -0.739 (inactive) (15 min) and -0.973 (inactive) (30 min).

As to CARFKKFATEAGNASASA [FS-1700], the “furin cleavage Z-score” value runs as follows: (7.5 min) 0.401 (inactive); (15 min) 0.983 (inactive); (30 min) -0.463 (inactive).

As to CARPDRSSQGAGNASASA [FS-3016], the “furin cleavage Z-score” value by setting is: (7.5 min) -1.72 (inactive); (15 min) -1.8 (inactive); (30 min) -1.46 (inactive).

For the sequence CAAGRRSEAEAGNASASA [FS-1877], the “furin cleavage Z-score” value by setting is: (7.5 min) -2 (inactive); (15 min) -1.75 (inactive); (30 min) -0.59 (inactive).

As for CAFTAGYSGGAGNASASA [HC1646], the “furin cleavage Z-score” value reads like this: (7.5 min) -0.828 (inactive); (15 min) -0.656 (inactive); (30 min) -0.88 (inactive).

Regarding CAESPCHRPSAGNASASA [HC2337], the “furin cleavage Z-score” value is 1.16 (7.5 min), 0.888 (inactive) (15 min) and -0.202 (inactive) (30 min).

With CATTPCSGSYAGNASASA [HC1929], the “furin cleavage Z-score” value runs as follows: (7.5 min) -0.34 (inactive); (15 min) -0.574 (inactive); (30 min) 0.025 (inactive).

As for CASTICSAHLAGNASASA [HC2504], the “furin cleavage Z-score” value is 1.31 (7.5 min), -0.501 (inactive) (15 min) and 1.12 (30 min).

For the sequence CAVPGAVYTFAGNASASA [HC552], the “furin cleavage Z-score” value is -0.518 (inactive) (7.5 min), 0.509 (inactive) (15 min) and -0.772 (inactive) (30 min).

Regarding CAPAAYAAQGAGNASASA [HC781], the “furin cleavage Z-score” value is 0.244 (inactive) (7.5 min), 1.54 (15 min) and 0.00948 (inactive) (30 min).

Regarding CARALRSSGTAGNASASA [FS-1944], the “furin cleavage Z-score” value was -0.0204 (inactive) (7.5 min), -0.353 (inactive) (15 min) and 0.495 (inactive) (30 min).

In the case of CARVRRAAQAAGNASASA [FS-2535], the “furin cleavage Z-score” value (7.5 min) is 8.23 (active), the “furin cleavage Z-score” value (15 min) is 7.6 (active) and the “furin cleavage Z-score” value (30 min) was 6.83 (active).

As to CARSCRAAQAAGNASASA [FS-3076], the “furin cleavage Z-score” value runs as follows: (7.5 min) 0.547 (inactive); (15 min) 1.19; (30 min) 1.76.

Take CARVRRAAQGAGNASASA [FS-2105]: the “furin cleavage Z-score” value by setting is: (7.5 min) 8.98 (active); (15 min) 8.61 (active); (30 min) 7.68 (active).

As to CARALRSVSRAGNASASA [FS-2641], the “furin cleavage Z-score” value is -0.658 (inactive) (7.5 min), -0.337 (inactive) (15 min) and 0.074 (inactive) (30 min).

For the sequence CARTDRSSDRAGNASASA [FS-1796], the “furin cleavage Z-score” value is, setting by setting: (7.5 min) -0.725 (inactive); (15 min) -1.9 (inactive); (30 min) -1.59 (inactive).

On to CARVRRQLDRAGNASASA [FS-3174], for which the “furin cleavage Z-score” value (7.5 min) was 10.3 (active), the “furin cleavage Z-score” value (15 min) is 12.6 (active) and the “furin cleavage Z-score” value (30 min) is 9.92 (active).

Turning to CARALRSLDLAGNASASA [FS-2325], the “furin cleavage Z-score” value (7.5 min) was 3.52 (active), the “furin cleavage Z-score” value (15 min) amounted to 2.8 and the “furin cleavage Z-score” value (30 min) is 4.65 (active).
